ELG1 DNA repair: blocks ELG1-dependent DNA repair in HEK293T cells. HEK293T ELG1-luciferase reporter, luminescence, 16 h; DNA damage induced by 5-fluorouridine. Potency, µM (top dose mostly 46.1 µM), for inactives: at the highest dose activity change, negative = inhibition, hits mostly inhibitors. 330,000 compounds, 2.3% hits; note: potency is the fitted concentration of half-maximal effect; nearly all actives have a fitted effect of over 55% in size
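In this reporter screen, reduction of luminescence relative to DMSO vehicle indicated activity. Compounds and 5-fluorouridine were added together to 2,000 cells per well, incubated for 16 hr at 37 °C, then developed with ONE-Glo.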
DT40 TDP1 CPT: DT40-hTDP1 cell growth loss with CPT; chicken DT40 Tdp1-/-;hTDP1 cells + 20 nM CPT, ATP luminescence, 48 h; 420,000 compounds, 12% hits; Potency, µM (series often up to 46.2 µM), for the others: top-dose activity change, negative = growth inhibition, most hits filed as inhibitors; note: potency is the fitted concentration of half-maximal effect; nearly all actives have a fitted effect of over 55% in size
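Chicken DT40 Tdp1-/- cells complemented with human TDP1, 400 cells/well, exposed to compounds plus 20 nM camptothecin for at least 48 h at 37 C; viability read as ATP content by CellTiter-Glo luminescence.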
IL1B secr inh: inhibitors of inflammasome signaling (IL-1 beta secretion) | activity change, % at 57.5 µM | 360,000 compounds, 4.7% hits | THP-1 LPS/ATP IL-1B secretion, AlphaLISA, 16 h; active compounds read low; in the data active = activity change below about -50%; inconclusive = mostly about -30% to -49%
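Secreted IL-1B measured by AlphaLISA bead assay after 16 h compound exposure of THP-1 cells; compounds (final up to 57.5 uM) added 1 h before LPS (250 ng/mL) and ATP (1.25 mM) stimulation; lower signal means less secretion.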
TDP1 cell noCPT: qHTS for Inhibitors of human tyrosyl-DNA phosphodiesterase 1 (TDP1): qHTS in cells in absence of CPT; 420,000 compounds, 15% hits; DT40 Tdp1-/- hTDP1 cells, no CPT, ATP luminescence, 48 h; Potency, µM (doses to about 46.2 µM), for inactives: at the highest dose activity change, negative = growth inhibition, most hits filed as inhibitors; AID 686978, 2013; note: potency is the fitted concentration of half-maximal effect; nearly all actives have a fitted effect of over 55% in size
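Seeded 400 DT40-hTDP1 cells/well (vehicle DMSO, no 20 nM CPT); pinned compounds; ≥48 hr at 37 °C; CellTiter-Glo luminescence as viability measure.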
Giardia killer: kills Giardia lamblia; Giardia lamblia trophozoite viability; activity change, % at 7.66 µM, hits read low; 340,000 compounds, 0.15% hits; in the data active = activity change below about -80%; inconclusive = between about -30% and that limit;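 note: parasites exposed to compound for two days anaerobically before the ATP read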
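Viability, read as ATP luminescence: trophozoites at 100 cells/well, compound added, 48 hrs anaerobic at 37 deg C, then 15-30 min room-temperature development before reading.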
TDP1 inh: inhibitors of human tyrosyl-DNA phosphodiesterase TDP1 | Q9NUW8 | recombinant TDP1, AlphaScreen DNA substrate cleavage | Potency, µM (series often up to 130 µM), for the others: at the top dose activity change, negative = inhibition, most hits filed as inhibitors | 350,000 compounds, 0.28% hits; note: potency is the fitted concentration of half-maximal effect; nearly all actives have a fitted effect of over 40% in size
Target sequence (Q9NUW8 whole entry, looked up): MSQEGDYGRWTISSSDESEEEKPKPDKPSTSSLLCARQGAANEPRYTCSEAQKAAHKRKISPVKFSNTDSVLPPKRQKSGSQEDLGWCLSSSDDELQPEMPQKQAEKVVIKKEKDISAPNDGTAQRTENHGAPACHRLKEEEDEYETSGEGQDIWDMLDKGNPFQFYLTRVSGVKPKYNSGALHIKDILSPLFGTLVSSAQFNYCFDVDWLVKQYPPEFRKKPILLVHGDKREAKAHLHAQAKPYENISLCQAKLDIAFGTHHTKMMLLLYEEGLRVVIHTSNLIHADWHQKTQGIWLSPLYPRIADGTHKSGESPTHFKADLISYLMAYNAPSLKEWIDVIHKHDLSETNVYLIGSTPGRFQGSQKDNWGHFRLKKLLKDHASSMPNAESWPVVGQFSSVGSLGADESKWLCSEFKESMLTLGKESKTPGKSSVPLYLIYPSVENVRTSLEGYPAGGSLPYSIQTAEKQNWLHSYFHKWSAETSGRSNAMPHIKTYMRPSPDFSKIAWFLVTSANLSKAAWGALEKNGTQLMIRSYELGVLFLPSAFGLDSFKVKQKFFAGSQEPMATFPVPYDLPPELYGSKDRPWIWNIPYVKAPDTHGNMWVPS
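Here, a 5' biotin and 3' phosphotyrosine-FITC DNA oligonucleotide reports Tdp1 activity: intact substrate bridges AlphaScreen beads, while cleavage leaves a 3' phosphate and drops signal. All incubations at room temperature.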
An asterisk follows results filed as active; u = inconclusive; x = no result given; [ ] = remark or other dose. Hits are enriched below; roughly 19% of the tested compounds scored in any of these assays. Unless noted, calls come from the whole dose curve; as a rule, active = well fitted curve in the direction sought with a large enough effect; inconclusive = small, poorly fitted or top-dose-only effect, or another doubt; inactive = no such curve, though single readings can be large; an effect the other way counts as inactive or inconclusive. % is set by controls: 0 for no effect and ±100 for the full control effect.

SMILES | ELG1 DNA repair | DT40 TDP1 CPT | IL1B secr inh | TDP1 cell noCPT | Giardia killer | TDP1 inh
Cc1cccc2c(C(=O)N3CCN(c4ccccn4)CC3)cc(-c3cccc(Br)c3)nc12 | 14.6µM* | u | -11.5 | -23.5% | -5.7 | 2.2%
COc1ccc(C2(CNC(=O)c3ccccc3)CCCC2)cc1OC | -2.5% | -47.0% | -2.1 | u | -19.9 | 1.1%
O=C(Nc1cccc(CNCCc2c[nH]c3ccccc23)c1)c1ccccc1Cl | 16.3% | u | u | 18.4µM* | 17.7 | x
CCC1CCCCN1C(=O)C1CC(c2cc(Cl)c(OC)cc2OC)=NO1 (stereo not given) | -25.6% | u | -1.6 | -15.9% | 5.5 | 2.2%
O=C(Nc1ccncc1)C1CC(=O)N(c2ccccc2)C1 (stereo not given) | x | -12.4% | 21.8 | -5.4% | 9.2 | x
O=C(NC1CCCCC1)C1c2ccccc2OCC(=O)N1Cc1cccnc1 (stereo not given) | x | 2.5% | 6.4 | 0.9% | x | x
COc1ccc(-c2[nH]c3ccccc3c2SCCNC(=O)c2ccc(S(=O)(=O)N(C)C)cc2)cc1 | x | 3.26µM* | x | 2.59µM* | x | 11.8%
CCOC(=O)/C=C1\CN(Cc2cc(OC)c(OC)c(OC)c2)S(=O)(=O)c2ccccc21 | u | 10.3µM* | 0.0 | 6.51µM* | 2.1 | x
Cc1cccnc1C1=NOC(Cc2ccccc2)C(=O)N1CCOc1ccc(F)cc1 (stereo not given) | x | 16.4µM* | 35.6 | 23.1µM* | x | x
Cc1csc(-c2nc3ccccc3n2C(C(=O)NC(C)(C)C)c2ccccc2)c1 (stereo not given) | x | u | 0.0 | 29.1µM* | x | x
O=C(NCCN1CCC(n2c(=O)[nH]c3ccccc32)CC1)c1cc(F)cc(F)c1 | x | -10.0% | -53.0* | -29.7% | x | x
Oc1ccccc1-n1c(-c2ccccc2)ccc1-c1ccccc1 | -18.4% | u | -80.5* | -25.2% | -3.2 | x
CCCCCCCCCC(=O)NNC(=O)c1c(O)c2ccccc2n(CC)c1=O | -9.8% | u | 16.8 | 8.2µM* | -16.5 | 6.0%
CC(=O)N1CCc2cc(S(=O)(=O)NCCC(=O)NC3CCCc4ccccc43)ccc21 (stereo not given) | 13µM* | -14.7% | 0.0 | -15.0% | -0.4 | -7.8%
CC(C)c1nc(SCC(=O)Nc2c[nH]c(=O)[nH]c2=O)c2cnn(-c3ccccc3)c2n1 | -11.0% | 2.3% | 21.1 | u | -4.3 | -5.8%
O=C(O)C1CCCN1S(=O)(=O)c1cccc2nsnc12 (stereo not given) | -5.5% | 1.4% | 1.4 | -19.6% | -2.8 | -1.2%
CCN(C(=O)CSc1nnc(-c2cc(OC)c(OC)c(OC)c2)o1)c1ccccc1 | x | 14.6µM* | x | 5.8µM* | x | x
CCOC(=O)c1c(NC(=O)CSc2ncnc3ccccc23)sc(C)c1C | 11.6µM* | u | 24.1 | 14.6µM* | 5.3 | 3.4%
COC(=O)c1cc2c(N)c(C(=O)c3ccccc3)sc2nc1C(OC)OC | u | u | u | u | -11.9 | -2.5%
COc1ccc(C2=Nc3ccccc3OC2)cc1 | u | 25.9µM* | 25.1 | 14.6µM* | -3.5 | 3.9%
Cc1nc(-c2ccc(S(=O)(=O)NCc3ccccn3)s2)cs1 | -8.5% | -16.6% | 18.1 | u | 12.0 | 3.9%
CC(Nc1nc(-c2ccc(F)cc2)cs1)c1nc2cc(Cl)c(Cl)cc2n1CCOCCO (stereo not given) | x | 23.1µM* | 0.0 | 20.6µM* | -22.1 | x
CC1(C(=O)NCC2CC2)Cc2c(-c3ccccc3)ccnc2O1 (stereo not given) | x | 9.2µM* | 44.6 | 13µM* | x | x
NC(=O)NC(CC(=O)NNC(=O)c1ccccn1)c1ccccc1Cl (stereo not given) | 15.2% | -10.5% | 52.8 | 8.9% | 0.3 | 0.3%
COc1ccc(NC(=O)CS(=O)(=O)c2ccc(Br)cc2)cc1 | -0.1% | 8.5% | 3.7 | 4.6% | u | x
SMILES | ELG1 DNA repair | DT40 TDP1 CPT | IL1B secr inh | TDP1 cell noCPT | Giardia killer | TDP1 inh
COc1cc(OC)c(OC)cc1CN1CCN(Cc2ccco2)CC1 | -0.6% | 19.4% | -9.4 | 8.3% | -12.2 | x
CC(C)CC(OC(=O)c1cccs1)C(=O)NCC1CCCO1 (stereo not given) | 6.9% | -6.9% | 7.7 | -4.0% | -8.1 | 6.0%
CC(NC(=O)CN(C)CC(=O)Nc1ccc(F)c(F)c1F)c1ccccc1 (stereo not given) | -6.8% | u | 21.2 | 19.9% | 1.2 | -1.2%
O=C(CSc1nc2c(oc3ccccc32)c(=O)n1Cc1ccco1)Nc1ccccc1Cl | x | u | x | u | x | 2.0%
Cc1oc2ncn(CC(C)C)c(=O)c2c1C(=O)N(Cc1ccccc1)C(C)C | x | -23.3% | x | u | x | -6.3%
O=C1CCCc2nc(N3CCN(C(c4ccccc4)c4ccccc4)CC3)ncc21 | u | 16.4µM* | -0.8 | 20.6µM* | -1.0 | 3.9%
CCC(C)(C)NC(=O)C(c1cccc(OC)c1OC)N(C(=O)CCC(=O)Nc1cc(C)on1)C(C)C (stereo not given) | 2.5% | -0.3% | 11.7 | -14.7% | -20.8 | 8.1%
CCC1(C2CCN(C(=O)c3ccc(C)c(C)c3)CC2)NC(=O)N(CCc2scnc2C)C1=O (stereo not given) | x | -4.5%[9.04 µM] | x | -22.6% | x | x
COCOc1cccc(CN2CCC2(C)C(=O)NCCNC(C)=O)c1 (stereo not given) | x | 2.1% | 22.3 | 24.3% | x | x
O=C(NCc1ccco1)c1ccc(Cl)c(S(=O)(=O)N2CCCC2)c1 | 0.5% | u | 13.4 | 2.0% | 24.4 | -2.7%[56.1 µM]
COc1ccc2c(CNC3CCC(C)CC3)c(C(=O)O)n(Cc3ccccc3)c2c1 (stereo not given) | x | u | x | u | x | 2.6%
CCOCCn1c(CN2CCc3ccccc3C2)nc2c1c(=O)n(C)c(=O)n2C | u | 23.1µM* | 60.9 | 10.3µM* | -0.9 | 2.5%
Cc1cc(C)c(S(=O)(=O)Nc2cc(Cl)c3oc4c(c3c2)C(=O)CCC4)cc1C | x | -14.2% | x | -10.5% | x | x
Cc1ccccc1NC(=O)C(C)OC(=O)CCC(=O)c1ccccc1 (stereo not given) | x | 3.0% | u | -6.9% | x | x
COc1ccc2nc(-c3ccc(N(C)C)cc3)sc2c1 | x | x | x | x | x | 4.4%
